Measured values published in PubChem BioAssay (NCATS).
Inconclusive results are not listed. A number with no mark means an inactive call. Active and inactive are the calls of the source. The call rests on the fitted dose curve; in most records, active means well fitted cell-killing curve with a large enough effect; inconclusive means small, poorly fitted or top-dose-only effect, or effect the other way; inactive means no such curve, though single readings can be large or run the other way.

assay: Quantitative High-Throughput drug screen in 47 multiple myeloma cell lines against the NCATS MIPE library collection: JJN3_DSMZ cell viability assay (AID 1918966; further: nearly all actives have a fitted effect of over 50% in size); settings: JJN3 myeloma cells viability, CellTiter-Glo ATP, 48 h; series mostly up to 45.8 µM; viability, % of DMSO: at the top concentration
Text: PI: Beverly A. Mock Ph.D.
Laboratory of Cancer Biology and Genetics,
Center for Cancer Research, National Cancer Institute,
National Institute of Health, Bethesda, Maryland
Drug resistance and disease progression are common in multiple myeloma (MM) patients, underscoring the need for new therapeutic combinations. […] We hypothesized that effective combinations would reduce MYC expression and enhance p16 activity. […] These preclinical data identify potentially useful drug combinations for evaluation in drug-resistant MM and reveal potential mechanisms of combined drug sensitivity.
Described herein is the primary MIPE qHTS used to cherrypick compounds. Validated compounds were then further tested for potential synergistic activiy.
[1] Peat TJ, Gaikwad SM, Dubois W, Gyabaah-Kessie N, Zhang S, Gorjifard S, Phyo Z, Andres M, Hughitt VK, Simpson RM, Miller MA, Girvin AT, Taylor A, Williams D, D'Antonio N, Zhang Y, Rajagopalan A, Flietner E, Wilson K, Zhang X, Shinn P, Klumpp-Thomas C, McKnight C, Itkin Z, Chen L, Kazandijian D, Zhang J, Michalowski AM, Simmons JK, Keats J, Thomas CJ, Mock BA. Drug combinations identified by high-throughput screening promote cell cycle transition and upregulate Smad pathways in myeloma. Cancer Lett. 2023 Aug 1;568:216284. doi: 10.1016/j.canlet.2023.216284. Epub 2023 Jun 24. PMID: 37356470; PMCID: PMC10408729.
SEQUENCE No. (e.g., 1, 2, 3, etc.); […] (e.g., Cells, Incubation, Reagent, etc.); VALUE and DESCRIPTION.
1; Cells; 5 uL; white, solid bottom 1536-well Greiner assay plate.
2; Compounds; 23 nL; Kalypsis pin tool (Wako USA) equipped with a 1536-well pin head to transfer to the assay plates.
3; Incubation; 48 hours; 37C incubation.
4; Reagent;5uL; CellTiter Glo (Promega).
5; Detector; 425V; Luminescence; Viewlux PerkinElmer.
NOTES (numbers refer to Sequence numbers above)
1. The cell-based screening methods employed in this study were like those previously published. Briefly, the corresponding myeloma cell lines were screened in 1,536-well plates with 500 cells, 5-uL per well for inhibition of cell viability (assessed by measuring ATP levels with CellTiterGlo).
2. NCATS MIPE 4.0 library of approved and investigational drugs were added using the Kalypsis pin tool. Wells treated with DMSO only for 100% viability and media only wells for 0% viability were used as controls.
3. The assay plates were covered and incubated for 48 hours in a 37C, 5% CO2 incubator with controlled humidity.
4. After 48 hours, CellTilter-GloTM luminescent substrate mix (Promega) reagent was added to the assay plate and plates we incubated for 5 min at room temperature.
5. Signal was measured as median relative luminescence units on a ViewLux (PerkinElmer) multiplate reader.
[1] Heske CM, Davis MI, Baumgart JT, Wilson K, Gormally MV, Chen L, Zhang X, Ceribelli M, Duveau DY, Guha R, Ferrer M, Arnaldez FI, Ji J, Tran HL, Zhang Y, Mendoza A, Helman LJ, Thomas CJ. Matrix Screen Identifies Synergistic Combination of PARP Inhibitors and Nicotinamide Phosphoribosyltransferase (NAMPT) Inhibitors in Ewing Sarcoma. Clin Cancer Res. 2017 Dec 1;23(23):7301-7311. doi: 10.1158/1078-0432.CCR-17-1121. Epub 2017 Sep 12. PMID: 28899971; PMCID: PMC6636827.
Potency means the concentration at half of the fitted maximal effect.

SMILES | Potency | viability, % of DMSO
CCOC(=O)N1CCN([N+]([O-])=NOc2cc(ON=[N+]([O-])N3CCN(C(=O)OCC)CC3)c([N+](=O)[O-])cc2[N+](=O)[O-])CC1 | 2.96 µM (active) | 
CCC(C)SSc1ncc[nH]1 (stereo not given) | 4.69 µM (active) | 
CC(C)C[C@H](NC(=O)c1cc2ccccc2s1)C(=O)N1CCN(C(=O)[C@H](CO)NS(=O)(=O)c2ccc(Cl)cc2Cl)CC1 | 18.7 µM (active) | 
CCCCCCCCCCCCCC(=O)N[C@H](CO)[C@H](O)c1ccc([N+](=O)[O-])cc1 | 18.7 µM (active) | 
CSc1cccc(Nc2ncc3cc(-c4c(Cl)cccc4Cl)c(=O)n(C)c3n2)c1 | 3.32 µM (active) | 
COc1cc2c(cc1OC)[C@@H]1Cc3ccc(OC)c(OC)c3CN1CC2 | 20.9 µM (active) | 
CNC(=O)[C@H](Cc1ccccc1)NC(=O)[C@H](CC(C)C)[C@H](CSc1cccs1)C(=O)NO | 18.7 µM (active) | 
CCOc1ccccc1N=Nc1c(C)[nH]n(-c2nc(-c3ccccc3)cs2)c1=O | 10.5 µM (active) | 
NS(=O)(=O)c1cc(Cl)c(Cl)c(S(N)(=O)=O)c1 |  | 124%
COc1cc2c(cc1Cc1cccc(Cl)c1F)c(=O)c(C(=O)O)cn2[C@H](CO)C(C)C | 16.6 µM (active) | 
CN(C)CCN(Cc1ccc(Cl)cc1)c1ccccn1 |  | 79.4%
CO[C@H]1/C=C\O[C@@]2(C)Oc3c(C)c(O)c4c(O)c(c(C=NN5CCN(C6CCCC6)CC5)c(O)c4c3C2=O)NC(=O)C(C)=CC=C[C@H](C)[C@H](O)[C@@H](C)[C@@H](O)[C@@H](C)[C@H](OC(C)=O)[C@H]1C | 6.62 µM (active) | 
C=C[C@@H]1CN2CCC1C[C@@H]2C(O)c1ccnc2ccc(OC)cc12 (stereo not given in full) | 16.6 µM (active) | 
Cc1csc(-c2nnc(Nc3ccc(Oc4ncccc4-c4ccnc(N)n4)cc3)c3ccccc23)c1 | 18.7 µM (active) | 
Cn1c(=O)c(-c2c(Cl)cccc2Cl)cc2cnc(Nc3cccc(C(=O)O)c3)nc21 | 4.18 µM (active) | 
C[C@H]1COC2=C1C(=O)C(=O)c1c2ccc2c1CCCC2(C)C | 18.7 µM (active) | 
COc1cc([C@H]2Oc3cc([C@H]4Oc5cc(O)cc(O)c5C(=O)[C@H]4O)ccc3O[C@H]2CO)ccc1O | 9.35 µM (active) | 
CCc1cccc(CC)c1NC(=O)N1Cc2[nH]nc(NC(=O)c3ccc(N4CCN(C)CC4)cc3)c2C1 | 1.66 µM (active) | 
O=C(C=Cc1ccc(O)cc1)c1ccc(O)cc1O | 14.8 µM (active) | 
CCC[C@H](Nc1nc(-c2ccc(NC(=O)NCC)c(OC)c2)ncc1C)c1cccnc1 | 0.0235 µM (active) | 

SMILES | Potency | viability, % of DMSO
CC(C)Oc1cc(Nc2nc(N[C@@H](C)c3ccc(F)cn3)ncc2Cl)[nH]n1 | 20.9 µM (active) | 
Cc1ccc2c(c1)C(=O)[C@]1(O)CCN(c3ccccc3)C1=N2 | 11.8 µM (active) | 
COC1CCC(C(=O)c2ccc3nc4c(cc3c2)CCCO4)CC1 (stereo not given) | 20.9 µM (active) | 
O=C(c1ccc(C=Cc2n[nH]c3ccccc23)cc1)N1CCNCC1 | 18.7 µM (active) | 
COc1ccc(-c2oc3c(CC=C(C)C)c(O)cc(O)c3c(=O)c2O)cc1 | 18.7 µM (active) | 
O=C(CO)N1CCC(c2[nH]nc(-c3ccc(Cl)cc3)c2-c2ccncn2)CC1 | 1.66 µM (active) | 
CNC1CCC(N(Cc2cccc(-c3ccncc3)c2)C(=O)c2sc3ccccc3c2Cl)CC1 (stereo not given) | 18.7 µM (active) | 
Cc1ccc(C(=O)N(CCCN)[C@@H](c2oc3cc(Cl)ccc3c(=O)c2Cc2ccccc2)C(C)C)cc1 | 18.7 µM (active) | 
CN1CCc2c(n(Cc3ccc(C(=O)NO)cc3)c3ccccc23)C1 | 16.6 µM (active) | 
CCCCCCOC(=O)N=C(N)c1ccc(NCc2nc3cc(C(=O)N(CCC(=O)OCC)c4ccccn4)ccc3n2C)cc1 | 18.7 µM (active) | 
CNC(=O)c1cc(Oc2ccc(NC(=O)Nc3ccc(Cl)c(C(F)(F)F)c3)c(F)c2)ccn1 | 29.6 µM (active) | 
Cc1cnc(-c2cc(N3CCN(C(=O)CCS(C)(=O)=O)CC3)ncc2Cl)c(C)c1 |  | 169%
Nc1ccn([C@@H]2O[C@H](CO)[C@@H](O)[C@H]2O)c(=O)n1 |  | 109%
COc1ccc(-c2ccc3ncc4c(c3c2)n(-c2ccc(N3CCNCC3)c(C(F)(F)F)c2)c(=O)n4C)cn1 | 0.0066 µM (active) | 
COc1ccc(-c2nc3ccc(C4=NNC(=O)CC4C)cc3[nH]2)cc1 (stereo not given) |  | 112%
CN1N=C(N)c2cn([C@@H]3O[C@H](COP(=O)(O)O)[C@@H](O)[C@@H]3O)c3ncnc1c23 | 2.96 µM (active) | 
CC(C)CN(C[C@@H](O)[C@H](Cc1ccccc1)NC(=O)O[C@H]1CO[C@H]2OCC[C@H]21)S(=O)(=O)c1ccc(N)cc1 | 23.5 µM (active) | 
CCOC(=O)N1c2ccc(C(F)(F)F)cc2[C@@H](N(Cc2cc(C(F)(F)F)cc(C(F)(F)F)c2)C(=O)OC)C[C@H]1CC | 5.9 µM (active) | 
CN[C@@H]1[C@@H](O)[C@@H](O[C@@H]2[C@@H](O)[C@H](O[C@H]3O[C@H](CN)[C@@H](O)[C@H](O)[C@@H]3O)[C@@H](N)C[C@@H]2NC(=O)[C@@H](O)CN)OC[C@]1(C)O |  | 113%
Cc1cccc(Nc2nc(N[C@@H]3CCCC[C@H]3N)ncc2C(N)=O)c1 | 16.6 µM (active) | 
